Drawing on PubChem BioAssay (EPA / NIEHS), this text covers outcome and AC50 for 40 compounds.

SMILES strings stand for the structures. Records with an inconclusive call do not appear. The source made the active and inactive calls. How the source made its calls: active means hit-call score of the fitted dose curve at least 0.9, where 1 is the maximum; inconclusive means response in the unintended direction; inactive means score below 0.9.

Retinoic acid receptor RXR-alpha (Homo sapiens), sequence (P19793 whole entry, looked up): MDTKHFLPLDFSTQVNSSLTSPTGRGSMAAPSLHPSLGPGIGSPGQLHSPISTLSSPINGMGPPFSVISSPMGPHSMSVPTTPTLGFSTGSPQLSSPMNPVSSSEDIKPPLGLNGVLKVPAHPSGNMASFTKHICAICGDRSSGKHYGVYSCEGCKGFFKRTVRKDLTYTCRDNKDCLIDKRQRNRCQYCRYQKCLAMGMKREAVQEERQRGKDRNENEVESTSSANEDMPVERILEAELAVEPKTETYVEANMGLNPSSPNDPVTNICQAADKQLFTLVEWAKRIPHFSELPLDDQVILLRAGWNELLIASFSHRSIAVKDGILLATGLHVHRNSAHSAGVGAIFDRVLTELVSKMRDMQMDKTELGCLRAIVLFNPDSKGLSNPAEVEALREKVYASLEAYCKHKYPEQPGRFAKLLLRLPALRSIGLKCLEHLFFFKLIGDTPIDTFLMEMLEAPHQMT

The target in the assay is Retinoic acid receptor RXR-alpha (Homo sapiens) (UniProt P19793). Nature of the assay: ATG_RXRa_TRANS: Attagene TRANS-FACTORIAL HepG2 Assay for human Retinoid X Receptor alpha (RXRa) (AID 2283012). How it is done:
ATG_TRANS is a cell-based, multiplexed-readout assay that uses HepG2, a human liver cell line, with measurements taken at 24 hours after chemical dosing in a 24-well plate.ATG_RXRa_TRANS is one of 30 assay component(s) measured or calculated from the ATG_TRANS assay. It is designed to make measurements of mRNA induction, a form of inducible reporter, as detected with fluorescence intensity signals by Reverse transcription polymerase chain reaction (RT-PCR) and Capillary electrophoresis technology.Data from the assay component ATG_RXRa_TRANS was analyzed into 1 assay endpoint. This assay endpoint, ATG_RXRa_TRANS, was analyzed in the positive analysis fitting direction relative to DMSO as the negative control and baseline of activity. Using a type of inducible reporter, measures of mRNA for gain-of-signal activity can be used to understand the reporter gene at the transcription factor-level as they relate to the gene RXRA. Furthermore, this assay endpoint can be referred to as a primary readout, because this assay has produced multiple assay endpoints where this one serves a reporter gene function. To generalize the intended target to other relatable targets, this assay endpoint is annotated to the nuclear receptor intended target family, where the subfamily is non-steroidal.
Human liver HepG2 cells are transiently transfected with multiple reporter transcription units (MRTUs) in 6-well plates using FuGene 6 reagent (Roche; 3 ml FuGene/1 mg DNA). The MRTU constructs are regulated by a cis-regulating element (promoter). […] A major difference between the CIS and TRANS system is that in CIS activities of endogenous TFs are measured, whereas the TRANS assay evaluates changes in activities of exogenous, chimeric NR-Gal4 proteins. […] At the end of 24 hour incubation, total RNA was isolated using TriZol reagent (Invitrogen). The isolated RNA is then reverse-transcribed using oligo(dT) primer and Mo-MLV reverse transcriptase (Invitrogen) with DNAse I (Ambion) treatment for 30 min. The one-tenth of the produced cDNA was amplified by PCR using Taq DNA polymerase (Invitrogen) and two reporter sequence-specific primers. The PCR products were fluorescently labeled by primer extension with 6-arboxyfluorescein (6-FAM) 5'-labeled reporter sequence-specific primer (2 min at 95 C, 20 s at 68 C and 10 min at 72 C) and these products were digested with 5U of HpaI (New England Biolabs) for 2h at 37 C. The fragments were purified using Qiaquick PCR columns (Qiagen), analyzed on an ABI 3130xL genetic analyzer (Applied Biosystems) with peak positions identified by using a set of X-rhodamine (ROX)-labeled MapMarker1000 molecular weight standards (BioVentures). The raw capillary electrophoresis data was processed using Attagraph software (Attagene).
Regarding `Cc1cnc(NC(=O)C2=C(O)c3ccccc3S(=O)(=O)N2C)s1`, the call was inactive.
With `CCOC(=O)CC`, the call was inactive.
On the same count and under the same terms, in the case of `Cc1ccccc1C` it was “inactive”.
Still for that read-out and setting: in the case of `CN(C)c1ccc(N=Nc2ccccc2C(=O)O)cc1` it was “inactive”; in that of `CCc1nccnc1C`, “inactive”; in that of `O=C1c2cccc(O)c2C(=O)c2c(O)cc(CO)cc21`, “inactive”.
In the case of `CCC(C)OC(=O)c1ccc(O)cc1` (stereo not given), the compound was called inactive.
Turning to `Cc1cc(C)c(C)c(O)c1`, the outcome was inactive.
The same measure, in the same setting: in the case of `CCC(C)C=O` (stereo not given) it was “inactive”; in that of `C[Si](C)O[Si](C)(C)O[Si](C)(C)O[Si](C)C`, “inactive”; in that of `Nc1ccc(N=Nc2ccccc2)c(N)n1`, “inactive”.
The same measure, in the same setting: in the case of `CCCCCCC(O)CO` (stereo not given) it was “inactive”.
On to `C=C(C)C(=O)OCCOc1ccccc1`, for which the AC50 was 26.5 µM (active).
Take `CC1OC1C1CCC2(C)OC2C1` (stereo not given): the result was inactive.
Turning to `CC(=O)NS(=O)(=O)c1ccc(N)cc1`, the compound was classed as inactive.
Same read-out and setting: in the case of `CCCCCCCCCCc1ccccc1` it was “inactive”.
Still for that read-out and setting: in the case of `C[Si](C)(C)O[Si](O)(O)O` it was “inactive”; in that of `C=C1[C@H]2CC[C@@H]3[C@H]2C(C)(C)CCC[C@]13C`, “inactive”.
In the case of `CC(C)c1ccc2c(c1)CC[C@H]1[C@](C)(CN)CCC[C@]21C`, the AC50 is 6.76 µM (active).
On to `CC=CC(F)(F)C(F)(F)C(F)(F)F`, for which the compound was classed as inactive.
Turning to `CC(C)CCCCCOC(=O)CCS`, the call was inactive.
Same read-out and setting: in the case of `CN(C)CCCN(C)C` it was “inactive”; in that of `Cc1ccc(C(C)c2ccc(C)c(C)c2)cc1C`, “inactive”.
In the case of `C[C@]12C=CC(=O)C=C1CC[C@@H]1[C@@H]2[C@@H](O)C[C@@]2(C)[C@H]1CC[C@]2(O)C(=O)CO`, the result was inactive.
For `Cc1oncc1C(=O)Nc1ccc(C(F)(F)F)cc1`, the call was inactive.
On to `CCN(CCO)c1cccc(C)c1`, for which the compound was called inactive.
The same measure, in the same setting: in the case of `CC(C)c1ccc(C#N)cc1` it was “inactive”.
Turning to `OCCCS`, the compound was classed as inactive.
Same read-out and setting: in the case of `O=[N+]([O-])C1(Br)COCOC1` it was “inactive”.
As for `CCOC(=O)Cc1cccc2ccccc12`, the call was inactive.
On the same count and under the same terms, in the case of `CC(=O)C=CC1C(C)=CCC(C)C1(C)C` (stereo not given) it was “inactive”; in that of `Cc1ccc2oc(=O)ccc2c1`, “inactive”; in that of `c1ccc(-c2ccccn2)nc1`, “inactive”.
The same measure, in the same setting: in the case of `FC(F)(F)C(=NOCC1OCCO1)c1ccc(Cl)cc1` it was “inactive”.
Consider `CC(=O)OCC(=O)[C@@]12N=C(C)O[C@@H]1C[C@H]1[C@@H]3CCC4=CC(=O)C=C[C@]4(C)[C@H]3[C@@H](O)C[C@@]12C`, for which the AC50 was 16.7 µM (active).
With `CCc1ccc2c(c1)C(=O)c1ccccc1C2=O`, the call was inactive.
Same read-out and setting: in the case of `CCC(=O)Oc1ccc(/C(CC)=C(\CC)c2ccc(OC(=O)CC)cc2)cc1` it was “inactive”.
Same read-out and setting: in the case of `Cc1cccc(C(=O)O)c1` it was “inactive”; in that of `O=C(Cl)c1cc(C(=O)Cl)cc(C(=O)Cl)c1`, “inactive”; in that of `CC(=O)c1ccc2c(c1)CCCC2`, “inactive”.
